Test results as given in PubChem BioAssay.

Assay: yeast transport mutant growth inhibition pilot in 384-well plates, post-Golgi transport modulator project (AID 636)
Conditions: absorbance 615 nm, about 18 h, active compounds read high; in the data active = inhibition above about 31%; inactive = the rest

inhibition, inactive:
COC(=O)Cc1c(C)nc2nc[nH]n2c1=O -4.73%
CCOCCCn1c(=NC(C)=O)c(C(=O)OCC)cc2c(=O)n3ccccc3nc21 -0.68%
Cc1ccc(N2CCN(c3ccc(C)cc3)C(CC(=O)O)C2=O)cc1 (stereo not given) -5.89%
C[C@@H]1C[C@H]2[C@@H]3C[C@H](F)C4=CC(=O)C=C[C@]4(C)[C@@]3(F)[C@@H](O)C[C@]2(C)[C@@]1(O)C(=O)COC(=O)C(C)(C)C -3.38%
CC(C)N(C(=O)N1CCC(c2nc(-c3ccncc3)no2)CC1)C(C)C -4.86%
CCOc1cc2[nH]c(=O)n(CCCCC(=O)NCc3ccco3)c(=O)c2cc1OCC -2.34%
Cc1ccc(C2C(C(=O)c3sc(C)nc3C)=C(O)C(=O)N2CCN(C)C)o1 (stereo not given) -3.65%
COc1cc(C(=O)N2CCCC(c3nc(-c4cccs4)no3)C2)cc(OC)c1OC (stereo not given) -1.05%
CC1Oc2ccccc2N(CC(=O)NCc2cccs2)C1=O (stereo not given) -6.71%
Cn1c(=O)c2c(nc(CN3CCCCC3)n2CCCc2ccccc2)n(C)c1=O -1.3%
O=C(O)CC1Sc2nc3ccccc3n2C1=O (stereo not given) -6.08%
CCN(CC)S(=O)(=O)c1ccc(F)c(C(=O)NCCC(C)C)c1 -0.54%
CCOC(=O)n1c(=O)oc2cc(S(=O)(=O)N3CCCCC3)ccc21 -4.27%
COC(=O)CCN(C(=O)c1ccc2c(c1)OCO2)c1ccccn1 -8.22%
CC(C)NC(=O)c1ccccc1NC(=O)CCS(=O)(=O)Cc1ccccc1 -1.64%
